Reference: PubChem BioAssay (NCATS)
Results filed as inconclusive are left out. The source made the active and inactive calls. Unless noted, the call rests on the fitted dose curve.

Tests used:
[1] = target: Bile acid receptor (Homo sapiens) (UniProt Q96RI1); assay: qHTS assay for small molecule agonists of farnesoid X receptor signaling (AID 588527); settings: HEK293T FXR-UAS-bla, beta-lactamase ratio, 16 h; activation: stronger effect = higher value;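 further: series mostly up to about 77 µM; 0% = vehicle basal and 100% = reference agonist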
Bile acid receptor (Homo sapiens), sequence (Q96RI1 whole entry, looked up): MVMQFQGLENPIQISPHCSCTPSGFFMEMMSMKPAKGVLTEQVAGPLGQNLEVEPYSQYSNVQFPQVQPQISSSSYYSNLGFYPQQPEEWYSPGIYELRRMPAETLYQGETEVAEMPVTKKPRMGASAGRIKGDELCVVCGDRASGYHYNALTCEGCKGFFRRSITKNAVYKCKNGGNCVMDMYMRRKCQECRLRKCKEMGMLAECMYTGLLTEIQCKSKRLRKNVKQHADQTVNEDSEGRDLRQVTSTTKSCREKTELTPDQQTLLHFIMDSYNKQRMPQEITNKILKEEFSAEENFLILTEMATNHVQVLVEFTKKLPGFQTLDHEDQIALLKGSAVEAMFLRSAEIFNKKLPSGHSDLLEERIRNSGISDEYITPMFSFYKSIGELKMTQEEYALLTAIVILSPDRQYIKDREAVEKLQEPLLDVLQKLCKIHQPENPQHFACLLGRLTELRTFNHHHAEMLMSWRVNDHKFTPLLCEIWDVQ
Outline: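 FXR-UAS-bla HEK293T, 10% dialyzed FBS; cpds up to 92 uM titration, 16 h 37 C; CCF4 dye 2 h RT; fluorescence. Normalized to chenodeoxycholic acid 100 uM (100%) and DMSO (0%); Hill fit gives EC50, efficacy.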

[2] = target: Peroxisome proliferator-activated receptor delta (Homo sapiens) (UniProt Q03181); assay: qHTS assay for small molecule agonists of peroxisome proliferator-activated receptor delta signaling (AID 588534);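 further: 0% = DMSO basal wells and 100% = positive control agonist at 10 µM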
Peroxisome proliferator-activated receptor delta (Homo sapiens), sequence (Q03181 whole entry, looked up): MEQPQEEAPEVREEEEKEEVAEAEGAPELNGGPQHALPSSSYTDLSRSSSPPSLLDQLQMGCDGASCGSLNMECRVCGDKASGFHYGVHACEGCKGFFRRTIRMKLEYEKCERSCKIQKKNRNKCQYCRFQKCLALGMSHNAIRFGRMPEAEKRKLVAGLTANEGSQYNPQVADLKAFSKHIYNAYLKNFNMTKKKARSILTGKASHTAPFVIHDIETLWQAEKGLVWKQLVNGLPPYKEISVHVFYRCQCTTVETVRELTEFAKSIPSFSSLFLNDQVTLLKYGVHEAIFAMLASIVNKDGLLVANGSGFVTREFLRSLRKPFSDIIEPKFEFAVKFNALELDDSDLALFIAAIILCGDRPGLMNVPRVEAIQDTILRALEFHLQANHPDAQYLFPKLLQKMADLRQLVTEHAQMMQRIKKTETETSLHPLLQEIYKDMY
Outline: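 Fluorescence from CCF4 substrate cleavage by beta-lactamase reporter, read 2 hrs at RT, measured agonist activity. Compounds were tested with 18 hrs exposure at 37 C. Concentration-response data fitted to Hill equation.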

[3] = qHTS assay for small molecule antagonists of peroxisome proliferator-activated receptor delta signaling (AID 588535; active means well fitted inhibition curve with a large enough effect in the signal ratio, with a control signal flat, not every such curve was filed as active; the % refers to the signal ratio;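 on max response: cells co-treated with a PPAR-delta agonist as stimulator during compound exposure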); settings: HEK293T PPARd-UAS-bla, beta-lactamase FRET ratio, 18 h; 460 nm channel
Outline: (§1)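 HEK293T PPAR-delta-UAS-bla cells, 4000/well, 2% charcoal/dextran FBS; 5 h 37 C; cpd titration; 18 h 37 C; CCF4 2 h RT; FI 460/530 nm; Hill fit → IC50, efficacy.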

[4] = target: Peroxisome proliferator-activated receptor delta (Homo sapiens) (UniProt Q03181); assay: as above
Outline: as §1

[5] = target: Vitamin D3 receptor (Homo sapiens) (UniProt P11473); assay: qHTS assay for small molecule antagonists of vitamin D receptor signaling (AID 588541);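 further: receptor activated by calcitriol during compound treatment; series mostly up to about 77 µM; on the % scale 0 is the no-effect control and ±100 the full control effect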
Vitamin D3 receptor (Homo sapiens), sequence (P11473 whole entry, looked up): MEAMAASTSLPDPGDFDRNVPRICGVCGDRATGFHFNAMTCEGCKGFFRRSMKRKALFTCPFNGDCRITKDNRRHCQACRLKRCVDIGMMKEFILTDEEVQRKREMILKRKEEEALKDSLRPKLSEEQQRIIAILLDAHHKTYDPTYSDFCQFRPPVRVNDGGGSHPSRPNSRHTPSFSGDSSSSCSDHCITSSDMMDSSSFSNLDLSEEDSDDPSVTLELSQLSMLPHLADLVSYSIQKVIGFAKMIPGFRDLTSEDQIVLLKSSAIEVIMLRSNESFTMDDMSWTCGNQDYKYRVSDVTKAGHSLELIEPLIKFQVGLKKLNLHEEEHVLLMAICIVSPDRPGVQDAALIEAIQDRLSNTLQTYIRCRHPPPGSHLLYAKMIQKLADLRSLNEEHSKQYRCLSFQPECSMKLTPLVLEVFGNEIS
Outline: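 Antagonist-mode beta-lactamase reporter assay: HEK293T VDR-UAS-bla cells were exposed to titrated compound alongside 1-alpha,25-dihydroxyvitamin D3 at 3 nM final for 16 h. Values were normalized to the 50 nM agonist control and DMSO basal, with IC50 and efficacy from Hill equation fits.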

[6] = target: Vitamin D3 receptor (Homo sapiens) (UniProt P11473); assay: qHTS assay for small molecule agonists of vitamin D receptor signaling (AID 588543);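 further: 0% = DMSO basal and 100% = reference agonist control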
Outline: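 GeneBLAzer VDR-UAS-bla HEK293T cells in 2% charcoal-stripped FBS medium were dosed with compound titrations for 16 h at 37 °C; CCF4 β-lactamase readout (405 nm ex, 460/530 nm em). EC50 and efficacy from Hill fits, normalized to 50 nM calcitriol (100%) and DMSO (0%).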

[7] = qHTS assay for small molecule agonists of retinoid X receptor alpha signaling (AID 588544); settings: HEK293T RXRa-UAS-bla, beta-lactamase reporter, 18 h; 530 nm emission;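 on activation: 0% = DMSO basal wells and 100% = reference agonist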
[8] = target: Retinoic acid receptor RXR-alpha (Homo sapiens) (UniProt P19793); assay: as above
Retinoic acid receptor RXR-alpha (Homo sapiens), sequence (P19793 whole entry, looked up): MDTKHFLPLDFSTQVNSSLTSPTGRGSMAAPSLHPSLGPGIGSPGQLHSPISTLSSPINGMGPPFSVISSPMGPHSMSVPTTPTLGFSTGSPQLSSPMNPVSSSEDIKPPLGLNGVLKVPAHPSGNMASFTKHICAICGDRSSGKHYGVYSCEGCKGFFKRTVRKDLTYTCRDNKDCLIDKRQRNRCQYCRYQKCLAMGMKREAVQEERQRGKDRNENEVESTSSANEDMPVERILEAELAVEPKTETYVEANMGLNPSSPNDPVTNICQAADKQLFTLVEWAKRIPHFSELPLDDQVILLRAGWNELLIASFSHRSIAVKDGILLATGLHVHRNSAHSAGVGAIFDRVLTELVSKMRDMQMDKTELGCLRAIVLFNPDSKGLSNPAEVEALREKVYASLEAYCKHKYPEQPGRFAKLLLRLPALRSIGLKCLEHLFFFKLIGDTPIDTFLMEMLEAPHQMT

[9] = target: Thyroid hormone receptor beta (Homo sapiens) (UniProt P10828); assay: qHTS assay for small molecule agonists of thyroid hormone receptor beta signaling (AID 588545)
Thyroid hormone receptor beta (Homo sapiens), sequence (P10828 whole entry, looked up): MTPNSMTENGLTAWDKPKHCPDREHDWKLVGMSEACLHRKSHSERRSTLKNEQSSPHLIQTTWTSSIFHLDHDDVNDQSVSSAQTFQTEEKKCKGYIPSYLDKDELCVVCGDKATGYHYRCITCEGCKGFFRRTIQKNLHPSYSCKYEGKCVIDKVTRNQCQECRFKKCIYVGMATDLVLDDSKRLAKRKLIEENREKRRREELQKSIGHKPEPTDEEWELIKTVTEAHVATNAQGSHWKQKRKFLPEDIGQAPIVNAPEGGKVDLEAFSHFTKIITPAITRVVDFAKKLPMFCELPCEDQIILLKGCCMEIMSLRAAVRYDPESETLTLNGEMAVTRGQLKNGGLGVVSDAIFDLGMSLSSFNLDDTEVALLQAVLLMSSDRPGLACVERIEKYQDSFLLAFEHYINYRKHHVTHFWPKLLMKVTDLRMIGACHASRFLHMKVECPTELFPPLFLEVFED
Outline: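 HEK 293 TR-UAS-bla; agonist mode; 18 hrs, 37 C; CCF4, ex 405/em 460 and 530 nm; norm. T3 10 nM = 100%, DMSO = 0%; Hill fit → EC50, efficacy.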

[10] = qHTS assay for small molecule antagonists of retinoid X receptor alpha signaling (AID 588546; active means well fitted inhibition curve with a large enough effect in the signal ratio, with a control signal flat, not every such curve was filed as active; the % refers to the signal ratio;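 further: cells stimulated with 9-cis-retinoic acid as agonist; on the % scale 0 is the no-effect control and ±100 the full control effect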); settings: HEK293T RXRa-UAS-bla, beta-lactamase ratio, antagonist mode; measured here: W530 green channel, cytotoxicity proxy
Outline: (§2)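 Beta-lactamase reporter inhibition, read as CCF4 fluorescence ratio (ex 405, em 460/530 nm) after 2 h at RT. HEK293T UAS-bla cells, 2500/well, were stimulated with 9-cis-RA at 500 or 100 nM final alongside test compound for 18 h at 37 C.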

[11] = target: Retinoic acid receptor RXR-alpha (Homo sapiens) (UniProt P19793); assay: as above; settings: HEK293T RXRa-UAS-bla, beta-lactamase ratio, antagonist mode
Outline: as §2

[12] = qHTS assay for small molecule activators of the p53 signaling pathway (AID 651743; active means well fitted activation curve with a large enough effect in the signal ratio, not every such curve was filed as active; the % refers to the signal ratio; further: series mostly up to about 92 µM; % of control where 0% means no effect); settings: HCT-116 p53RE-bla, beta-lactamase FRET ratio, 16 h; activation: stronger effect = higher value
Outline: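 Read-out is fluorescence intensity from the LiveBLAzer B/G FRET substrate, added for 2 hours at room temperature after HCT-116 p53RE-bla cells had been incubated with compounds for 16 hours at 37 C.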

[13] = qHTS assay for small molecule activators of the nuclear factor-kappa B (NF-kB) signaling pathway (AID 651749; active means well fitted activation curve with a large enough effect in the signal ratio; the % refers to the signal ratio; further: series mostly up to about 77 µM; % of control where 0% means no effect); settings: NF-kB-bla ME-180 cells, beta-lactamase FRET ratio, 16 h; activation: stronger effect = higher value
Outline: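 Readout: beta-lactamase reporter driven by an NF-kB response element, detected fluorescently as loss of FRET. Cells were the ME-180 line, treated 16 hr at 37C with pin-transferred compound.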

[14] = target: Peroxisome proliferator-activated receptor alpha (Homo sapiens) (UniProt Q07869); assay: qHTS assay for small molecule agonists of the peroxisome proliferator-activated receptor alpha (PPARalpha) signaling pathway (AID 651778; active means well fitted curve in the direction sought with a large enough effect; an effect the other way counts as inactive or inconclusive; further: % of control where 0% means no effect); settings: PathHunter PPARalpha complementation, chemiluminescence, 6 h; max response: stronger effect = higher value
Peroxisome proliferator-activated receptor alpha (Homo sapiens), sequence (Q07869 whole entry, looked up): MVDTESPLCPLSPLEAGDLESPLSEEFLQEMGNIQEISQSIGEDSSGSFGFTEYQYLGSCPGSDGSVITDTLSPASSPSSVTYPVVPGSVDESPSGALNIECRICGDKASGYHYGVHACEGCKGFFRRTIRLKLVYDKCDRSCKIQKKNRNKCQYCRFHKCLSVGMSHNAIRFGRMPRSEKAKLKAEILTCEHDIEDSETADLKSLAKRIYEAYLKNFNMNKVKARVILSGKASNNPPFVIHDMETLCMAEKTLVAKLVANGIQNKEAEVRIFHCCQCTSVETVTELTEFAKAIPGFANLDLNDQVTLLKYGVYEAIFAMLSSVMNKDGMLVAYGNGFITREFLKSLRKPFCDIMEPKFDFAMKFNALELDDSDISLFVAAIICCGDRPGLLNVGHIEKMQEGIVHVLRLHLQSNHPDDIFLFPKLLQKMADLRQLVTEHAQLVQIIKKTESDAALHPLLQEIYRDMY
Outline: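 Chemiluminescence from complemented enzyme reported PPARalpha activation in cells after 6 hr of compound treatment at 37 C. The detection reagent was incubated for 60 min at room temperature, and compounds were scored as agonists.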

[15] = qHTS assay for small molecule agonists of the antioxidant response element (ARE) signaling pathway measured by Nrf2-dependant transcriptional activity (AID 720636; active means well fitted curve in the direction sought with a large enough effect in the repeat runs; an effect the other way counts as inactive or inconclusive; further: potency means the concentration at half of the fitted maximal effect; on activation: % of control where 0% means no effect)
Outline: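 ARE-luc HepG2 cells carrying an Nrf2-responsive luciferase reporter, in medium with 1% dialyzed FBS, exposed to compound for 16 hr at 37 C, 5% CO2. Luminescence read 30 min after ONE-Glo addition.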

[16] = qHTS assay for small molecule agonists of the antioxidant response element (ARE) signaling pathway measured by Nrf2-dependant transcriptional activity - cell viability counter screen (AID 720653; active means well fitted curve in the direction sought with a large enough effect in the repeat runs; an effect the other way counts as inactive or inconclusive; further: on the % scale 0 is the no-effect control and ±100 the full control effect); settings: ARE-bla HepG2 viability, CellTiter-Glo ATP luminescence, 16 h; max response: stronger effect = lower value
Outline: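 Cytotoxicity counter screen: intracellular ATP quantified by CellTiter-Glo luminescence in the same ARE-bla HepG2 plates, after 16 h compound exposure and a 2 h beta-lactamase substrate step.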

[17] = qHTS assay for cell viability of HEK293 cells (AID 743288; active means well fitted curve in the direction sought with a large enough effect; an effect the other way counts as inactive or inconclusive; further: on the % scale 0 is the no-effect control and ±100 the full control effect; nearly all actives have a fitted effect of over 50% in size); settings: ATP luminescence (CellTiter-Glo), 18 h; max response: stronger effect = lower value
Outline: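 Parental HEK293 cells were seeded at 2,000 cells/well, rested at least 5 h at 37 C, then exposed to compounds in DMSO for 18 h at 37 C. Viability was read as ATP-dependent luciferase luminescence after 30 min at room temperature.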

[18] = target: Nuclear receptor subfamily 1 group I member 2 (Rattus norvegicus) (UniProt Q9R1A7); assay: qHTS assay for small molecule activators of the rat pregnane X receptor (rPXR) signaling pathway (AID 651751; call rule not given here; further: 0% is about no effect); settings: rPXR reporter cells, luciferase (One-Glo), 24 h
Nuclear receptor subfamily 1 group I member 2 (Rattus norvegicus), sequence (Q9R1A7 whole entry, looked up): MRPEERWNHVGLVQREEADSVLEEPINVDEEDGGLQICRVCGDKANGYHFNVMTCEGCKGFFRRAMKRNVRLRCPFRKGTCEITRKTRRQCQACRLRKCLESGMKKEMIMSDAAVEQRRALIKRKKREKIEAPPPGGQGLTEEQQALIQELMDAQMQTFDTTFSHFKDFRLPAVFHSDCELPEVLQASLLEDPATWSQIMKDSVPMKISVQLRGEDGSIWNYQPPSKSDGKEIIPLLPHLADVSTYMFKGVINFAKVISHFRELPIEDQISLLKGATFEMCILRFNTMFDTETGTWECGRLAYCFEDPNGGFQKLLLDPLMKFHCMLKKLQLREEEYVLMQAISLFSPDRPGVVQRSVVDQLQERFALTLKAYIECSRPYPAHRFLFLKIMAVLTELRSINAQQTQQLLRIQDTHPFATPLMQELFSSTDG

[19] = qHTS assay for environmental chemicals that activate the Aryl hydrocarbon Receptor (AhR) signaling pathway (AID 651777; active means well fitted curve in the direction sought with a large enough effect; an effect the other way counts as inactive or inconclusive; further: % of control where 0% means no effect; nearly all actives have a fitted effect of over 15% in size); settings: 1A2-DRE human hepatoma cells, luciferase, 24 h; activation: stronger effect = higher value
Outline: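 Human hepatoma 1A2-DRE cells stably carrying a DRE/CYP1A2 promoter–luciferase reporter, 1,200 cells/well, exposed to compound 24 hr at 37 C. Luciferase read by One-Glo luminescence after 30 min at room temperature; increased signal marks AhR activation.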

[20] = qHTS assay for cell viability of the p53RE-bla HCT-116 cell line (AID 743292; active means well fitted curve in the direction sought with a large enough effect; an effect the other way counts as inactive or inconclusive; further: on the % scale 0 is the no-effect control and ±100 the full control effect; nearly all actives have a fitted effect of over 55% in size)
Outline: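 CellSensor p53RE-bla HCT-116 cells (4,000/well) pre-incubated 5 h at 37 C, then exposed to compounds in DMSO for 16 h at 37 C. Viability read as ATP content by CellTiter-Glo luminescence after 30 min at room temperature.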

COCC(=O)N(c1c(C)cccc1C)N1CCOC1=O
-10.4%: max response [10]
-6.63%: max response [7]
inactive: activation [1] -0.109% | outcome [2] | Potency [4] | Potency [5] | outcome [6] | Potency [8] | Potency [9] | max response [11] 4.82% | activation [12] -3.26% | activation [13] -1.88% | max response [14] 0.278% | Potency [15] | max response [16] 1.06% | max response [17] 2.38% | max response [18] 3.21%
-6.17%: max response [3]

CC1(C)[C@H](C(=O)O[C@H](C#N)c2cccc(Oc3ccccc3)c2)[C@@H]1C=C(Br)Br
-14.7%: max response [7]
6.87%: max response [3]
inactive: outcome [2] | Potency [4] | Potency [8] | Potency [9] | activation [12] 3.18% | activation [19] -1.98% | max response [14] -0.333% | Potency [15] | max response [16] -10.6% | max response [17] -19% | Potency [20]

CCC(C)c1ccc(O)cc1 (configuration not stated)
-3.19%: max response [10]
-6.05%: max response [7]
inactive: activation [1] -4.25% | Potency [8] | Potency [9] | max response [11] -17.8% | activation [13] -0.802% | max response [14] -0.201% | Potency [15] | max response [16] -2.59% | max response [17] -7.5% | Potency [20] | max response [18] -4.44%

CCOc1cc(C(C)(C)C)ccc1C1COC(c2c(F)cccc2F)=N1 (configuration not stated)
-21.7%: max response [3]
inactive: Potency [4] | outcome [6] | Potency [9] | activation [13] 3.07% | activation [19] 6.58% | max response [14] 6.72% | max response [16] -8.55% | max response [17] -20%

Nc1nc(N)nc(N)n1
-6.58%: max response [7]
-0.207%: max response [10]
inactive: activation [1] 0.442% | outcome [2] | Potency [4] | Potency [5] | outcome [6] | Potency [8] | Potency [9] | max response [11] -7.03% | activation [12] -2.16% | activation [13] -1.8% | activation [19] -1.1% | max response [14] -3.29% | Potency [15] | max response [16] -2.99% | max response [17] -12% | Potency [20] | max response [18] -3.43%
16%: max response [3]

CCCOCC(=Nc1ccc(Cl)cc1C(F)(F)F)n1ccnc1
inactive: activation [1] -0.0346% | outcome [2] | Potency [4] | Potency [5] | outcome [6] | Potency [8] | Potency [9] | activation [12] -5.04% | activation [13] -1.47% | activation [19] 14% | max response [14] 9.44% | max response [16] -4.06% | max response [17] -21.5% | Potency [20]
18.7%: max response [3]
-2.58%: max response [7]
active: Potency [15] 61.1 µM

CCNc1nc(NC(C)C)nc(OC)n1
24.4%: max response [3]
-5.81%: max response [7]
inactive: activation [1] -2.29% | outcome [2] | Potency [4] | Potency [5] | outcome [6] | Potency [8] | Potency [9] | max response [11] 2.56% | activation [12] -0.985% | activation [13] -1.42% | activation [19] 0.686% | max response [14] -1.03% | Potency [15] | max response [16] 6.46% | max response [17] 0.985% | max response [18] 0.846%
-8.69%: max response [10]

COc1cccc(C(=O)NN(C(=O)c2cc(C)cc(C)c2)C(C)(C)C)c1C
-2.17%: max response [7]
inactive: activation [1] 4% | outcome [2] | Potency [4] | Potency [5] | Potency [8] | max response [11] -0.788% | activation [12] -3.69% | activation [19] 1.74% | max response [14] 0.438% | Potency [15] | max response [16] 2.48% | max response [17] -4.45% | Potency [20]
-5.99%: max response [10]
-0.516%: max response [3]

CCNS(=O)(=O)C(F)(F)C(F)(F)C(F)(F)C(F)(F)C(F)(F)C(F)(F)C(F)(F)C(F)(F)F
-20.7%: max response [3]
-8.67%: max response [10]
inactive: outcome [2] | Potency [4] | Potency [5] | outcome [6] | Potency [8] | Potency [9] | max response [11] 6.49% | activation [19] 1.24% | max response [14] 5.8% | Potency [15] | max response [16] -7.97% | max response [17] -20.2% | Potency [20] | max response [18] 2.04%
-3.73%: max response [7]
